# Data taken from PubChem BioAssay (EPA / NIEHS).
# Inconclusive results are not listed. The source holds several records for some structures; these can differ, active in one and inactive in another. The source made the active and inactive calls. The calls were made as follows, unless noted: active = hit-call score of the fitted dose curve at least 0.9, where 1 is the maximum; inactive = score below 0.9.
# Assay: CCTE_Harrill_HTTr_Apoptosis_MCF7: CCTE's 6-hour Apoptosis Assessment for the High-Throughput Transcriptomics (HTTr) Platform, in MCF-7 cells cultured in DMEM + 10% fetal bovine serum, Harrill Lab (AID 2284011)
# Summary of the method: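 Cells are dosed with test chemicals at eight concentrations and imaged 6 hours later for caspase-3/7 activity using a green fluorogenic detection reagent. Activity is fitted in both directions against DMSO controls.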
Compound,outcome,AC50
Nc1ccc(N=Nc2ccccc2)c(N)n1,inactive,–
O=C(O)c1ccccc1Nc1cccc(C(F)(F)F)c1,inactive,–
COc1ccc(C(Cl)=C(c2ccc(OC)cc2)c2ccc(OC)cc2)cc1,inactive,–
Cc1ccccc1C,inactive,–
CN(C)c1ccc(C(=N)c2ccc(N(C)C)cc2)cc1,inactive,40.5 µM (active)
Cc1ccc(C(C)(C)C)cc1,inactive,–
O=C1C=CC(=O)O1,inactive,–
c1c[nH]cn1,inactive,–
O=C1CCCCCCCCCCC(=O)OCCO1,inactive,–
CCCCOCCOC(=O)COc1nc(Cl)c(Cl)cc1Cl,inactive,–
O=C1CCCC1,inactive,–
CCCNC(=O)NS(=O)(=O)c1ccc(Cl)cc1,inactive,–
O=C(C(Cl)Cl)N1CCOC12CCCCC2,inactive,–
Cc1cnc(NC(=O)C2=C(O)c3ccccc3S(=O)(=O)N2C)s1,inactive,–
C=CC(=O)NC(C)(C)CS(=O)(=O)O,inactive,–
O=C(/C=C/C=C/c1ccc2c(c1)OCO2)N1CCCCC1,inactive,–
C[C@]12CCC(=O)C=C1CC[C@@H]1[C@@H]2C(=O)C[C@@]2(C)[C@H]1CC[C@]2(O)C(=O)CO,inactive,–
O=c1[nH]nc(-c2ccc([N+](=O)[O-])o2)o1,inactive,–
CC(=O)OC(C)C,inactive,–
O=Cc1ccc(CO)o1,inactive,–
Oc1ccc(Cl)cc1Cc1cc(Cl)ccc1O,inactive,–
[Cl][Nd]([Cl])[Cl],inactive,–
Cc1cc(=O)n(-c2ccccc2)n1C,inactive,–
NC(=O)N=NC(N)=O,inactive,–
Cc1c(C)c([N+](=O)[O-])c(C(C)(C)C)c([N+](=O)[O-])c1C,inactive,–
Cc1cccc(N(C)C(=S)Oc2ccc3ccccc3c2)c1,inactive,–
C#CC1(O)CC[C@H]2[C@@H]3CCC4=CCCC[C@@H]4[C@H]3CC[C@@]21C (some centres not stated),inactive,–
O=c1cc(-c2ccccc2)oc2ccccc12,inactive,–
Cn1c([N+](=O)[O-])cnc1COC(N)=O,inactive,–

# Assay: CCTE_Harrill_HTTr_CellCount_MCF7: CCTE's Cell Proliferation Assessment for the High-Throughput Transcriptomics (HTTr) Platform, Harrill Lab (AID 2284012; active = hit-call score of the fitted dose curve at least 0.9, where 1 is the maximum;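 also: cells exposed to compound for six hours; intended direction is loss of nuclei count meaning fewer cells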)
# Summary of the method: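 Cell count served as viability reporter: loss of Hoechst-stained nuclei, counted by high content imaging, marks decreased growth or survival. Exposure was 6 h in MCF-7 cells across eight concentrations, with DMSO as baseline.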
row,Compound,outcome
1,Nc1ccc(N=Nc2ccccc2)c(N)n1,inactive
2,CN(C)c1ccc(C(=N)c2ccc(N(C)C)cc2)cc1,inactive
3,Cc1ccc(C(C)(C)C)cc1,inactive
4,c1c[nH]cn1,inactive
5,CCCCOCCOC(=O)COc1nc(Cl)c(Cl)cc1Cl,inactive
6,C[C@]12CCC(=O)C=C1CC[C@@H]1[C@@H]2C(=O)C[C@@]2(C)[C@H]1CC[C@]2(O)C(=O)CO,inactive
7,NC(=O)N=NC(N)=O,inactive
